# This is a sample that favours compounds with a hit; in the whole collection about 19% have one here.
# Pf growth 96h: P. falciparum growth inhibition at 96 hours; P. falciparum luciferase reporter growth, 96 h; Potency, µM (series often up to 28.7 µM), for inactives: at the top dose activity change, negative = inhibition, usual class: inhibitors; hit rate 6.9% among 320,000; further: potency means the concentration at half of the fitted maximal effect; on the % scale 0 is the no-effect control and ±100 the full control effect
#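 Erythrocytes infected with luciferase-expressing P. falciparum were dispensed at 2% hematocrit and 0.05% parasitemia (final), then incubated with compounds 96 hours at 37 C in 5% CO2. Luminescence after detection reagent addition reported growth.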
# SARS PLpro yeast: SARS-CoV PLP inhibition in yeast; S. cerevisiae expressing SARS-CoV PLpro, growth rescue; hit rate 0.19% among 330,000; Potency, µM (top dose mostly 32.9 µM), for the others: at the top dose activity, positive = growth rescue, usual class: activators; AID 485353; calls by dose curve; further: potency means the concentration at half of the fitted maximal effect; 0% is about no effect; nearly all actives have a fitted effect of over 55% in size
# Pf growth 48h: P. falciparum growth inhibition at 48 hours (one generation) | P. falciparum luciferase growth in erythrocytes, 48 h | Potency, µM (top dose mostly 28.7 µM), for the others: at the top dose activity change, negative = inhibition, hits mostly inhibitors | hit rate 5.9% among 310,000 | AID 504832; further: potency means the concentration at half of the fitted maximal effect; on the % scale 0 is the no-effect control and ±100 the full control effect
#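 Erythrocytes infected with P. falciparum carrying an integrated firefly luciferase reporter (2% hematocrit, 0.1% parasitemia final) were exposed to compounds in RPMI 1640 with 0.5% Albumax at 37 C, 5% CO2. Growth inhibition was scored as reduced luminescence.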
# AMA1-RON2 inh: disrupts binding of P. falciparum AMA1 to RON2; AlphaScreen AMA1-biotinylated RON2 peptide binding; Potency, µM (titrated, usually from 58.2 µM), for the others: top-dose activity change, negative = inhibition, hits mostly inhibitors; hit rate 0.2% among 360,000; AID 720542;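 further: potency means the concentration at half of the fitted maximal effect; 0% = vehicle wells and -100% = peptide control; nearly all actives have a fitted effect of over 45% in size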
#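 AMA1 (3D7) with his tag at 25 nM final met compounds first, then biotinylated RON2 peptide at 25 nM; detection used donor plus acceptor beads, 10 µg/mL apiece, read by AlphaScreen after 30 min at room temperature.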
# Shiga toxin inh: blocks Shiga toxin action in Vero cells. Vero cells, Shiga toxin protein synthesis inhibition reporter. inhibition, % at 38.7 µM. hit rate 9.2% among 290,000. AID 2315; in the data active means inhibition mostly above about 28%, no sharp cut-off; inactive means mostly below about 43%; further: 0% is about no effect
# Cycloheximide cs: counter-screen hit for Shiga toxin inhibitors, cycloheximide; AID 2314; max response, %; cell reporter, cycloheximide protein synthesis inhibition counterscreen; hit rate 12% among 300,000; in the data active means max response mostly above about 13%, no sharp cut-off; inactive means mostly below about 14%; further: read at 38.3 µM for the half of the compounds with a filed dose; 0% is about no effect
# * hit, by the source's call; i = inactive; ? = inconclusive; . = not tested or not shown; + = active, no number; ! = not confirmed by another sample; [ ] = another dose, or the depositor's remark. Unless noted, the call rests on the fitted dose curve; in most records, active means well fitted curve in the direction sought with a large enough effect; inconclusive means small, poorly fitted or top-dose-only effect, or another doubt; inactive means no such curve, though single readings can be large; an effect the other way counts as inactive or inconclusive.
SMILES,Pf growth 96h,SARS PLpro yeast,Pf growth 48h,AMA1-RON2 inh,Shiga toxin inh,Cycloheximide cs
COc1ccc(N2CCN(C(=O)c3c(C)nn(-c4ccccc4)c3C)CC2)cc1,-2%,7%,-13%,-6%,-3,-3
Nc1ncc(Br)cc1S(=O)(=O)NCCC(=O)N1CCN(c2ccccn2)CC1,6%,0%,12µM*,13%,-22,-6
CN(C)c1nc(NCc2ccccc2)nc(N/N=C/c2ccccc2F)n1,28%,-1%,?,.,-17,-3
CC(C)CC1C(=O)N(Cc2cn(Cc3ccco3)nn2)CCS(=O)(=O)N1Cc1ccc(-c2ccccc2)cc1 (stereo not drawn),.,.,.,-11%,.,.
CCc1cc(C(=O)Nc2ccc(C)cc2Br)cs1,i,-4%,i,3%,71*,57*
O=C(CCc1nnc(CCCCc2ccccc2)o1)NCCN1CCOC1=O,?,-5%,8%,-2%,84*,21*
N#CCc1nc(-c2cc3ccccc3oc2=O)cs1,3%,-2%,89%,12%,51*,41*
CC(=NNC(N)=S)c1ccc2cc3c(cc2c1)OCO3,.,.,.,118%,.,.
CCN(CCCNC(=O)CCc1nc(-c2ccc(OC)cc2)no1)c1cccc(C)c1,13µM*,-2%,.,?,28,-2
C/C=C/c1cnc2c(c1)C(=O)N([C@@H](C)CO)C[C@H](C)[C@@H](CN(C)S(=O)(=O)c1ccc(C)cc1)O2,.,.,.,5%,.,.
C[N+]1=C2CCCCCN2C(O)(c2ccccc2)C1 (stereo not drawn),8.3µM*,2%,16%,6%,-8,-2
COc1ccc(OC)c(NC(=O)COC(=O)CN(C)S(=O)(=O)c2ccc(C)cc2)c1,2%,-9%,9%,4%,-6,-3
COc1ncccc1-c1nnn(-c2ccc(Cl)nc2)n1,141%,12%,102%,19%,42,20*
O=c1c(-c2cc3ccccc3o2)[n+]([O-])c2ccccc2n1OCc1ccccn1,322%,-28%,111%,-2%,101*,48*
Nc1c(C(=O)NCc2ccco2)sc2nc(N3CCOCC3)c3c(c12)CCCC3,?,0%,9.3µM*,-8%,-2,-1
CN(CC(=O)Nc1cccc(F)c1)C(=O)CCCN1C(=O)c2cccc3cccc(c23)C1=O,-1%,-4%,34%,-4%,.,.
CN1c2ccccc2Oc2nnc(Cl)cc21,4%,0%,26%,2%,-15,-2
Nc1nn(-c2ccccc2)c2ccc([N+](=O)[O-])cc12,?,-5%,54%,-2%,34,26*
Cc1cccc(OCCOC(=O)CN2C(=O)NC3(CCCC3)C2=O)c1,8%,-5%,58%,0%,.,.
CCC(C)(C)C1CCc2[nH]nc(C(=O)NCCCNC(=O)OC(C)(C)C)c2C1 (stereo not drawn),-10%,-1%,9.3µM*,9%,.,.
O=C(CSc1nnc(-c2ccncc2)o1)c1ccc2c(c1)OCCO2,10%,1%,28%,-5%,-7,3
COc1ccc2c(CN3CCCCC3)cc(=O)oc2c1,.,.,.,1%,.,.
CCOC(=O)c1c(NC(=O)c2nn(CC)cc2Br)c(C#N)nn1-c1ccccc1,-25%,5%,13µM*,14%,-5,4
COCCN1C[C@@H](CO)O[C@@H](n2cnc3c(NCC(C)C)ncnc32)C1,.,.,.,11%,.,.
CCOc1ccc(CCNC(=O)c2cc3sccc3n2CC)cc1OCC,0%,.,?,-26%,15,8
SMILES,Pf growth 96h,SARS PLpro yeast,Pf growth 48h,AMA1-RON2 inh,Shiga toxin inh,Cycloheximide cs
O=c1[nH][nH]c2c1[C@H](CCc1cccc(Cl)c1)O[C@H](C1CCCC1)C2,.,.,.,92%,.,.
COc1ccc(-c2cc3nc(C)cc(C)n3n2)cc1,268%,14%,.,3%,48*,35*
COc1ccc(CN2C[C@@H](CO)O[C@@H](n3cnc4c(N5CCOCC5)ncnc43)C2)cc1,.,.,.,-2%,.,.
S=C(Nc1ccccn1)c1ccccn1,6.6µM*!,-3%,?,-34%,71*!,42*
Cc1cc(C)c2nc(N(CCCN(C)C)C(=O)c3ccc(S(=O)(=O)N4CC(C)OC(C)C4)cc3)sc2c1 (stereo not drawn),?,-5%,?,-3%,.,.
O=C(CSc1n[nH]c(-c2ccncc2)n1)Nc1ccc(Cl)c(C(=O)O)c1,-25%,2%,7%,-3%,1,-1
CSc1nnc2c3c4c(sc3c(=O)n(-c3ccccc3)n12)CC(C)(C)OC4,.,10%,0.74µM*,19%,-4,-2
COC(=O)c1cc(S(=O)(=O)N(C)C2CCCCC2)cn1C,?,-4%,-4%,-1%,-9,1
Nc1nc2c(Cl)cc(Cl)cc2s1,39%,-17%,20%,13%,40,18
CCc1cc(=O)oc2c(C)c(OS(C)(=O)=O)ccc12,.,.,.,17%,.,.
Cc1ccc([N+](=O)[O-])cc1S(=O)(=O)Nc1ccc(-c2ccc(N3CCCC3)nn2)cc1,?,4%,1%,-10%,.,.
CC(C)(C)OC(=O)NCCCC[C@H](NC(=O)c1[nH]cnc1C(=O)Nc1ccc(CNC(=O)OC(C)(C)C)cc1)C(=O)OC(C)(C)C,3.3µM*,4%,3.3µM*,101%,-3,-3
COc1ccc(OCc2ccc(/C=N\NC(=O)c3sccc3C)o2)cc1,35%,-3%,34%,68%,68*,25*
O=C(Nc1cccc(Oc2ccc(C(=O)O)c(C(=O)O)c2)c1)c1ccc(-c2ccccc2)cc1,56%,-1%,1.7µM*,-3%,-4,-1
CCOc1ccc(C2C(C(=O)c3cccs3)=C(O)C(=O)N2CCN2CCOCC2)cc1 (stereo not drawn),11%,2%,-8%,0%,25*,28*
CCOP(=O)(OCC)C(Nc1cccc(C(F)(F)F)c1)c1ccc(Br)cc1 (stereo not drawn),0%,-82%,?,.,-13,-1
OC1CCCN(c2c3c(nc4cc(-c5cccc(F)c5)nn24)CCCC3)C1 (stereo not drawn),?,-1%,?,19%,80*,57*
CCC(=O)N/C(N)=N/c1nc(C)c2cc(C)c(C)cc2n1,1.7µM*,0%,1.7µM*,1%,21,9
Cc1c(/C=C/C(=O)c2ccccc2O)cnn1C,213%,-2%,331%,-6%[2.32 µM],+,71*
O=C(CSc1nnc(-c2ccc(O)cc2)o1)Nc1ccccc1Br,?,-1%,32%,4%,76*,28*
O=C(Nc1cc(Cl)cc(Cl)c1)c1coc(=O)c(Br)c1,?,0%,-19%,18%,39*,24*
CN(C)CCCNc1c2c(nc3cc(-c4cccc(F)c4)nn13)CCC2,-6%,0%,7%,9%,14,9
CCC(=O)Nc1ccc(F)c(Cl)c1,5%,-2%,-3%,-5%,24,3

# Compound activity from PubChem BioAssay.
